# Assay results published in PubChem BioAssay (Tox21).
# Results filed as inconclusive are left out. Where a call stands in place of a potency, no number is given. Values without a mark were called inactive. Calls of active or inactive are those of the source. Unless noted, the call rests on the fitted dose curve; in most records, active means well fitted curve in the direction sought with a large enough effect in the repeat runs; inconclusive means weak or mixed curves; inactive means no such curve, though single readings can be large; an effect the other way counts as inactive or inconclusive.
# Tested on: not listed separately
# Assay: qHTS assay to identify small molecule antagonists of the androgen receptor (AR) signaling pathway using the MDA cell line in the presence of 0.5 nM R1881 - cell viability counter screen (AID 1259242); further: nearly all actives have a fitted effect of over 45% in size
# Conditions: MDA-kb2 viability, CellTiter-Fluor protease fluorescence, 16 h; series mostly up to 92.4 µM
# Outline: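 Cells seeded at 3,000/well and allowed 5 hr at 37C, 0% CO2 before compound transfer and R1881 (0.5 nM final) addition; 16 hr later, live-cell protease fluorescence indicated cytotoxicity.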
SMILES,outcome,"viability change, negative = cytotoxic"
CC(=O)OCC(=O)Nc1cc(C#N)cc(NC(=O)COC(C)=O)c1Cl,inactive,
c1ccc(B(c2ccccc2)c2ccccc2)cc1,inactive,
Cc1ccnc(N)c1,inactive,
CC(Oc1cc(Cl)ccc1Cl)C(=O)O (configuration not stated),inactive,
C/C=C(\C)C(C)=O,inactive,
CCOCCOCC,inactive,
c1ccc2cnccc2c1,inactive,
CCCCCCCCCCCCCBr,inactive,
CCC(C(=O)OCCN1CCOC(c2ccccc2)C1C)c1ccccc1 (configuration not stated),inactive,
O=C[O][Al]([O]C=O)[O]C=O,inactive,
CN(C)CCN(C)CCO,inactive,
Cc1ccc(C(C)NC(=O)[C@@H](NC(=O)OC(C)C)C(C)C)cc1 (some centres not stated),inactive,
CC1(C)CC(OC(=O)CCCCCCCCC(=O)OC2CC(C)(C)NC(C)(C)C2)CC(C)(C)N1,,0.781% [at 19 µM]
[O]=[Mo](=[O])=[O],,3.82% [at 19 µM]
CSc1cnccn1,inactive,
[O-][n+]1cccc(/C(Cl)=N/OC[C@@H](O)CN2CCCCC2)c1,inactive,
c1ccc(-c2nn[nH]n2)cc1,inactive,
C=CCSSCCC,inactive,
O=C1CCCCO1,inactive,
CC1=C(O)C(=O)C(C)O1 (configuration not stated),inactive,
COc1nc(N)nc2nc[nH]c12,inactive,
O=C(O)CSCC(=O)NC1CCSC1=O (configuration not stated),inactive,
CC(C)C[C@@H]1[C@H](c2ccccc2)OC(=O)N1CCCN1CCCCCC1,inactive,
CC(=O)c1cc(C)oc1C,inactive,
C=C(C)[C@@H]1CC=C(C)C(=O)C1,inactive,
CC12CCC(C1)C(C)(C)C2O (configuration not stated),inactive,
Cc1c(NC(=O)c2cccnc2)c(=O)n(-c2ccccc2)n1C,inactive,
CC(=O)C(C)O (configuration not stated),inactive,
CN(C)CC/C=C1/c2ccccc2COc2ccc(CC(=O)O)cc21,inactive,
CC(=O)CCC1=C(C)CCCC1(C)C,inactive,

# Biological target: Androgen receptor (Homo sapiens) (UniProt P10275)
# Assay: qHTS assay to identify small molecule antagonists of the androgen receptor (AR) signaling pathway using the MDA cell line in the presence of 0.5 nM R1881 (AID 1259243); further: nearly all actives have a fitted effect of over 50% in size
# Conditions: MDA-kb2 MMTV-luciferase, R1881 0.5 nM, 16 h; series mostly up to 92.4 µM
# Outline: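 Luminescence from an AR/GR-responsive MMTV-luciferase construct in MDA-kb2 breast carcinoma cells, read 30 min after ONE-Glo, following 16 hr co-treatment with compounds and 0.5 nM R1881.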
# Sequence of Androgen receptor (Homo sapiens) (P10275 whole entry, looked up): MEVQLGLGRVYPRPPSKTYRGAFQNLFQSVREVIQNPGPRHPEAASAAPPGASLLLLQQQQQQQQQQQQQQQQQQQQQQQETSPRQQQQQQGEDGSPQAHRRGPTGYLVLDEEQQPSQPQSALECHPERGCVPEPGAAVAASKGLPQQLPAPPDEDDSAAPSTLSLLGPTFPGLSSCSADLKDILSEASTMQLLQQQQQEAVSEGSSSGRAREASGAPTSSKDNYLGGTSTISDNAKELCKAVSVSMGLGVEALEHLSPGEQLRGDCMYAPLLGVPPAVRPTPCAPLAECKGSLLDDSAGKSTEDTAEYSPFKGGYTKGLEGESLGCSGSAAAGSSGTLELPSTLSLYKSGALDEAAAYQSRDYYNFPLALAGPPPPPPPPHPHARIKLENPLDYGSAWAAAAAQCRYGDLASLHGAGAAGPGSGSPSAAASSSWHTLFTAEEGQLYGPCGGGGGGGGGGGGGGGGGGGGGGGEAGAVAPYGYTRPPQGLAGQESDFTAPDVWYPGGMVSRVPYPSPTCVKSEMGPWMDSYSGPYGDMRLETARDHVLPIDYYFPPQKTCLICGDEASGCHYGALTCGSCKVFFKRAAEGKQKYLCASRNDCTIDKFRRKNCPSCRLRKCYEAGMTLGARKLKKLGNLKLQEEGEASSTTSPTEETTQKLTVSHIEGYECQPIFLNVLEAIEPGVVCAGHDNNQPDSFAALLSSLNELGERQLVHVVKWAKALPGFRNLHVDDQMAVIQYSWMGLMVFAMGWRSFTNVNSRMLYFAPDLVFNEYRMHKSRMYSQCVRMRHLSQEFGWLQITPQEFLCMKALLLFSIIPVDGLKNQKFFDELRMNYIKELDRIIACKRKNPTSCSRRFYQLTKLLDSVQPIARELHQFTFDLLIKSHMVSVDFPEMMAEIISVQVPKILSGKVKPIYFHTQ
row,SMILES,Potency
1,CC(Oc1cc(Cl)ccc1Cl)C(=O)O (configuration not stated),inactive
2,C/C=C(\C)C(C)=O,inactive
3,CC(=O)O[C@H]1C[C@@H]2CC[C@@]1(C)C2(C)C,inactive
4,[O-][n+]1cccc(/C(Cl)=N/OC[C@@H](O)CN2CCCCC2)c1,inactive
5,COC(=O)CCCCC(CCSS/C(CCO)=C(\C)N(C=O)Cc1cnc(C)nc1N)SC(C)=O (configuration not stated),inactive
6,O=C(O)CSCC(=O)NC1CCSC1=O (configuration not stated),inactive
7,CC(C)C[C@@H]1[C@H](c2ccccc2)OC(=O)N1CCCN1CCCCCC1,inactive
8,CC(=O)c1cc(C)oc1C,inactive

# Biological target: Estrogen receptor (Homo sapiens) (UniProt P03372)
# Assay: qHTS assay to identify small molecule antagonists of the estrogen receptor alpha (ER-alpha) signaling pathway using the BG1 cell line in the presence of 0.1 nM 17-beta-estradiol (AID 1259244); further: nearly all actives have a fitted effect of over 50% in size
# Conditions: VM7Luc4E2 (BG1) ERE-luciferase, antagonist mode, 0.1 nM E2, 22 h; series mostly up to 92.4 µM
# Outline: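 Luciferase signal from VM7Luc4E2 ERE-reporter cells, co-dosed with test compound and 0.1 nM final 17beta-estradiol for 22 h, read with ONE-Glo.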
# Sequence of Estrogen receptor (Homo sapiens) (P03372 whole entry, looked up): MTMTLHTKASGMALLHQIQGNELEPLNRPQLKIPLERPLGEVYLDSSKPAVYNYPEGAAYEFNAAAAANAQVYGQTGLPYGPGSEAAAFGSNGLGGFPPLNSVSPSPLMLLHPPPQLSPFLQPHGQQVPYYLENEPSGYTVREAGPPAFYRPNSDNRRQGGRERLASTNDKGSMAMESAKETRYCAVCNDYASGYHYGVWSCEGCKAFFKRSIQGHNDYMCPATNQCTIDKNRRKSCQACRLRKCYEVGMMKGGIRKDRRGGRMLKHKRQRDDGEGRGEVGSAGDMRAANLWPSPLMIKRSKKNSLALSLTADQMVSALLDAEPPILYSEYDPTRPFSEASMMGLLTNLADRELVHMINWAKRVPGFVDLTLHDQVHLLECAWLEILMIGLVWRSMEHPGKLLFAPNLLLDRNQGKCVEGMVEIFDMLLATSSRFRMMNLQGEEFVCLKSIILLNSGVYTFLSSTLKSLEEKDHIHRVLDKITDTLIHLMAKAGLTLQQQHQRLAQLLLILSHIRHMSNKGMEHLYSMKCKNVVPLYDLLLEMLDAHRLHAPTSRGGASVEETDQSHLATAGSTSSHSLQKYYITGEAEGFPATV
SMILES,outcome,"activity change, negative = inhibition"
CC(=O)OCC(=O)Nc1cc(C#N)cc(NC(=O)COC(C)=O)c1Cl,inactive,
c1ccc(B(c2ccccc2)c2ccccc2)cc1,inactive,
C/C=C(\C)C(C)=O,inactive,
CCOCCOCC,inactive,
c1ccc2cnccc2c1,inactive,
CCC(C(=O)OCCN1CCOC(c2ccccc2)C1C)c1ccccc1 (configuration not stated),inactive,
O=C[O][Al]([O]C=O)[O]C=O,inactive,
CN(C)CCN(C)CCO,inactive,
CC1(C)CC(OC(=O)CCCCCCCCC(=O)OC2CC(C)(C)NC(C)(C)C2)CC(C)(C)N1,,-2.8% [at 19 µM]
[O]=[Mo](=[O])=[O],,3.96% [at 19 µM]
C=CC/C=C/C,inactive,
CSc1cnccn1,inactive,
[O-][n+]1cccc(/C(Cl)=N/OC[C@@H](O)CN2CCCCC2)c1,inactive,
COC(=O)CCCCC(CCSS/C(CCO)=C(\C)N(C=O)Cc1cnc(C)nc1N)SC(C)=O (configuration not stated),inactive,
c1ccc(-c2nn[nH]n2)cc1,inactive,
C=CCSSCCC,inactive,
O=C1CCCCO1,inactive,
CC1=C(O)C(=O)C(C)O1 (configuration not stated),inactive,
COc1nc(N)nc2nc[nH]c12,inactive,
CC(C)C[C@@H]1[C@H](c2ccccc2)OC(=O)N1CCCN1CCCCCC1,inactive,
CC12CCC(C1)C(C)(C)C2O (configuration not stated),inactive,
Cc1c(NC(=O)c2cccnc2)c(=O)n(-c2ccccc2)n1C,inactive,
CC(=O)CCC1=C(C)CCCC1(C)C,inactive,
CC1OCCC1=O (configuration not stated),inactive,

# Tested on: not listed separately
# Assay: qHTS assay to identify small molecule phospholipidosis (PLD) inducers (AID 1259344; active means well fitted curve in the direction sought with a large enough effect; an effect the other way counts as inactive or inconclusive)
# Conditions: HepG2 phospholipidosis, LipidTOX Red imaging, 24 h; series mostly up to 38.3 µM
# Outline: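 Read-out is LipidTOX Red fluorescence (ex 595/em 615) imaged in HepG2 cells after 24 h compound exposure at 37 C, with Hoechst nuclear counterstain (ex 352/em 461) allowing per-cell normalisation.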
SMILES,PLD induction,outcome
CC(=O)OCC(=O)Nc1cc(C#N)cc(NC(=O)COC(C)=O)c1Cl,-3.87% [at 7.66 µM],
CCn1cc(C(=O)O)c(=O)c2cnc(N3CCCC3)nc21,,inactive
O=C(O)CSCC(=O)NC1CCSC1=O (configuration not stated),5.58% [at 7.66 µM],
Cc1c(NC(=O)c2cccnc2)c(=O)n(-c2ccccc2)n1C,,inactive
CN(C)CC/C=C1/c2ccccc2COc2ccc(CC(=O)O)cc21,,inactive

# Tested on: not listed separately
# Assay: qHTS assay to identify small molecule HDAC inhibitors (AID 1259364);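 further: wild-type HCT-116 cells with endogenous class I/II HDAC activity; top concentration of the series differs between compounds; nearly all actives have a fitted effect of over 45% in size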
# Conditions: HCT-116 HDAC-Glo I/II luminescence, 2 h; series mostly up to 92.4 µM
# Outline: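 HCT-116 wt cells, 1,500/well, overnight attach. Compounds (DMSO) 2 h, 37 °C. HDAC-Glo I/II, 30 min RT. Luminescence.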
SMILES,Potency,"activity change, negative = inhibition"
CC(=O)OCC(=O)Nc1cc(C#N)cc(NC(=O)COC(C)=O)c1Cl,inactive,
Cc1ccnc(N)c1,inactive,
CC(Oc1cc(Cl)ccc1Cl)C(=O)O (configuration not stated),inactive,
C/C=C(\C)C(C)=O,inactive,
CCOCCOCC,inactive,
c1ccc2cnccc2c1,inactive,
CCCCCCCCCCCCCBr,inactive,
CCC(C(=O)OCCN1CCOC(c2ccccc2)C1C)c1ccccc1 (configuration not stated),inactive,
CN(C)CCN(C)CCO,inactive,
Cc1ccc(C(C)NC(=O)[C@@H](NC(=O)OC(C)C)C(C)C)cc1 (some centres not stated),inactive,
CC1(C)CC(OC(=O)CCCCCCCCC(=O)OC2CC(C)(C)NC(C)(C)C2)CC(C)(C)N1,,6.2% [at 19 µM]
CC(=O)O[C@H]1C[C@@H]2CC[C@@]1(C)C2(C)C,inactive,
[O]=[Mo](=[O])=[O],,3.49% [at 19 µM]
C=CC/C=C/C,inactive,
CSc1cnccn1,inactive,
[O-][n+]1cccc(/C(Cl)=N/OC[C@@H](O)CN2CCCCC2)c1,inactive,
COC(=O)CCCCC(CCSS/C(CCO)=C(\C)N(C=O)Cc1cnc(C)nc1N)SC(C)=O (configuration not stated),inactive,
c1ccc(-c2nn[nH]n2)cc1,inactive,
C=CCSSCCC,inactive,
O=C1CCCCO1,inactive,
COc1nc(N)nc2nc[nH]c12,inactive,
O=C(O)CSCC(=O)NC1CCSC1=O (configuration not stated),inactive,
CC(=O)c1cc(C)oc1C,inactive,
C=C(C)[C@@H]1CC=C(C)C(=O)C1,inactive,
CC12CCC(C1)C(C)(C)C2O (configuration not stated),inactive,
Cc1c(NC(=O)c2cccnc2)c(=O)n(-c2ccccc2)n1C,inactive,
CC(=O)C(C)O (configuration not stated),inactive,
CC(=O)CCC1=C(C)CCCC1(C)C,inactive,
CC1OCCC1=O (configuration not stated),inactive,
CCOC(CN1CCN(CC(C)C(=O)c2ccccc2)CC1)c1ccccc1 (configuration not stated),,1.54% [at 19 µM]
